Test results from PubChem BioAssay (NCATS).
Inconclusive results are not listed. Calls of active or inactive are those of the source. Calls come from the whole dose curve; as a rule, active = well fitted curve in the direction sought with a large enough effect; inconclusive = small, poorly fitted or top-dose-only effect, or another doubt; inactive = no such curve, though single readings can be large; an effect the other way counts as inactive or inconclusive.

Key:
[1] = MultiTox-Fluor Cytotoxicity Assay - LYMP1-001 - Dead Cells (AID 946)
Outline: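 Cytotoxicity as increased dead-cell protease fluorescence (bis-AAF-R110, 485/520 nm), read 60 min after MultiTox-Fluor reagent. Human lymphoblastoid line exposed 16 h; Hill-fitted AC50, with DMSO as 0% and 15 uM tetraoctylammonium bromide as 100%.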

[2] = MultiTox-Fluor Cytotoxicity Assay - LYMP1-001 - Live Cells (AID 947)
[3] = Cell Viability - LYMP1-002 - Assay at 16 hr (AID 948)
Outline: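 LYMP1-002 human lymphoblastoid cells, 2500/well; 5 hr 37 C; cpd 16 hr 37 C; CellTiter-Glo 30 min RT; luminescence (ATP). Concentration-response, Hill-fit AC50. Pos ctrl tetraoctylammonium bromide.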

[4] = MultiTox-Fluor Cytotoxicity Assay - LYMP1-002 - Live Cells (AID 955);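 note: cells exposed to compound for 16 hours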
Outline: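 LYMP1-002 lymphoblastoid cells; 2500 cells/well; 16 hr compound exposure, 37 C; MultiTox-Fluor reagent 60 min RT; live-cell fluorescence Ex/Em=405/510; qHTS concentration-response, Hill-equation AC50; tetraoctylammonium bromide positive control.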

[5] = MultiTox-Fluor Cytotoxicity Assay - LYMP1-002 - Dead Cells (AID 960); note: nearly all actives have a fitted effect of over 60% in size
Outline: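 Readout: fluorescence at 485/520 from cell-impermeant bis-AAF-R110 cleaved by proteases leaking from damaged cells. LYMP1-002 lymphoblastoid line, 16 hr compound treatment at 37 C, concentration-response in qHTS format; Hill-equation AC50 values.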

[6] = MultiTox-Fluor Cytotoxicity Assay - LYMP1-003 - Dead Cells (AID 961); note: nearly all actives have a fitted effect of over 70% in size
Outline: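 Dead-cell protease release, detected as bis-AAF-R110 fluorescence at 485/520 nm, was measured in LYMP1-003 cells after 16 h compound treatment at 37 C. AC50 values came from Hill-modeled qHTS curves normalized to DMSO (0%) and 15 uM tetraoctylammonium bromide (100%).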

[7] = MultiTox-Fluor Cytotoxicity Assay - LYMP1-003 - Live Cells (AID 962);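 note: cells exposed to compound for 16 hours at 37 °C; cytotoxic hits lower the live-cell protease signal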
Outline: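 Readout: live-cell fluorescence (Ex/Em=405/510) from GF-AFC cleavage after 60 min MultiTox-Fluor reagent at room temperature. Lymphoblastoid LYMP1-003 cells, 16 hr compound treatment, 37 C. Concentration-response fitted to standard Hill equation for AC50.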

[8] = Cell Viability - LYMP1-003 - Assay at 24 hr (AID 963)
Outline: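 CellTiter-Glo luminescence (intracellular ATP) read after 24 hr, 37 C compound exposure of 2500 LYMP1-003 human lymphoblastoid cells/well in complete medium; qHTS concentration series; AC50 via standard Hill equation.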

[9] = Cell Viability - LYMP1-003 - Assay at 40 hr (AID 964); note: series mostly up to about 92 µM; nearly all actives have a fitted effect of over 60% in size
Outline: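 LYMP1-003 lymphoblastoid cells, 2500/well; 5 hr preincubation, 40 hr compound exposure, 37 C; CellTiter-Glo 30 min RT; luminescence; Hill-fit AC50. Positive control tetraoctylammonium bromide.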

[10] = Cell Viability - LYMP2-003 (AID 965);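 note: cells exposed to compounds for 24 h before reading; nearly all actives have a fitted effect of over 50% in size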
Outline: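 CellTiter-Glo luminescence (cellular ATP) after 24 h compound exposure at 37 C in complete medium; 2500 cells/well, 5 h settling beforehand. Concentration-response fitted to standard Hill equation for AC50. Tetraoctylammonium bromide served as positive control.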

[11] = Cell Viability - LYMP2-005 (AID 967); note: series mostly up to about 92 µM
Outline: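 Steps: seed 2500 LYMP2-005 cells/well, incubate 5 h at 37 C, add compound, incubate 24 h at 37 C, add CellTiter-Glo, wait 30 min at RT, read luminescence. Concentration-response data fitted to Hill equation for AC50.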

[12] = Cell Viability - LYMP2-009 (AID 968); note: series mostly up to about 92 µM; nearly all actives have a fitted effect of over 55% in size
[13] = Cell Viability - LYMP2-011 (AID 969);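 note: cells exposed to compound for 24 hours; nearly all actives have a fitted effect of over 60% in size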
Outline: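 Luminescent ATP read-out (CellTiter-Glo, 30 min RT) after 24 hr compound exposure at 37 C in human lymphoblastoid cells, 2500 cells/well. Decreasing ATP indicates cytotoxicity; AC50 from standard Hill fit.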

[14] = Cell Viability - LYMP2-013 (AID 970); note: series mostly up to about 92 µM; nearly all actives have a fitted effect of over 55% in size
Outline: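 CellTiter-Glo luminescence (cellular ATP) read after 30 min at RT. Cells: human lymphoblastoid line, 2500/well, 24 hr compound exposure at 37 C. Tetraoctylammonium bromide positive control; AC50 via standard Hill fit of qHTS titrations.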

[15] = Cell Viability - LYMP2-015 (AID 971); note: nearly all actives have a fitted effect of over 55% in size
Outline: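 qHTS cytotoxicity: 2500 cells/well, 5 hr 37 C, compound 24 hr 37 C, CellTiter-Glo 30 min RT, luminescence. Loss of ATP = toxicity; AC50 via standard Hill fit.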

[16] = Cell Viability - LYMP2-017 (AID 972);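 note: series mostly up to about 92 µM; cells exposed to compound for 24 hours at 37 °C; nearly all actives have a fitted effect of over 55% in size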
Outline: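 Luminescent ATP read-out (CellTiter-Glo, 30 min RT) reports viable cell number. Cells: human lymphoblastoid line, 2500 per well, 5 hr preincubation, 24 hr compound exposure at 37 C. AC50 is derived from qHTS concentration-response data using the standard Hill model.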

[17] = Cell Viability - LYMP2-019 (AID 973); note: nearly all actives have a fitted effect of over 55% in size
Outline: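 qHTS, 1536-well; 2500 cells/well; 5 hr pre-incubation, 24 hr compound exposure, 37 C; CellTiter-Glo added, 30 min RT; luminescence read; AC50 via standard Hill equation.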

[18] = Cell Viability - LYMP2-021 (AID 974)
Outline: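 ATP luminescence (CellTiter-Glo, 30 min RT) after 24 h compound exposure at 37 C; 2500 human lymphoblastoid cells/well, 5 h settle beforehand. Cytotoxicity = concentration-dependent ATP drop, AC50 by Hill fit.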

[19] = Cell Viability - LYMP2-023 (AID 975)
Outline: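 CellTiter-Glo luminescence after 30 min at room temperature; decrease in intracellular ATP reflects toxicity. Cells: human lymphoblastoid line, 2500/well, 24 hr compound exposure at 37 C. AC50 fitted to standard Hill equation from concentration-response.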

[20] = Cell Viability - LYMP2-004 (AID 966); note: nearly all actives have a fitted effect of over 65% in size
Outline: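 Luminescent ATP read-out (CellTiter-Glo, 30 min RT) after 24 hr compound exposure at 37 C; 2500 lymphoblastoid cells/well, complete medium. Decrease in ATP = cytotoxicity; AC50 from standard Hill model.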

Measured: Potency

Cc1ccc([N+](=O)[O-])c(N)c1
not listed: [20]
inactive: all other assays above

COC(=O)CCC(=O)OC
not listed: [13] | [18]
inactive: all other assays above

CC(O)COC(C)(C)C (stereo not given)
not listed: [12]
inactive: all other assays above

CCc1ccccc1
not listed: [12]
inactive: all other assays above

COc1ccc(N)c(C)c1
not listed: [11] | [13]
inactive: all other assays above

Cc1ccc(Cl)cc1
not listed: [13] | [14]
inactive: all other assays above

O=[N+]([O-])c1ccc(CCO)cc1
not listed: [14] | [15] | [16] | [18]
inactive: all other assays above

COc1ccc(N)c(OC)c1
not listed: [20]
inactive: all other assays above

CC(=O)Nc1ccc(C)cc1
not listed: [11] | [14] | [19]
inactive: all other assays above

N#CCc1ccccc1[N+](=O)[O-]
not listed: [12] | [19]
inactive: all other assays above

CCNS(=O)(=O)c1ccc(C)cc1
not listed: [14]
inactive: all other assays above

CCCCC=O
not listed: [20]
inactive: all other assays above

CC(C)(C)OCC1CO1 (stereo not given)
not listed: [20]
inactive: all other assays above

Cc1ccc(S(=O)(=O)NC2CCCCC2)cc1
not listed: [13]
inactive: all other assays above

CCCCC(CC)CO (stereo not given)
not listed: [19] | [20]
inactive: all other assays above
